# Measurements as given in ChEMBL document CHEMBL1961873, “Compounds: GSK PKIS; Assays: Nanosyn kinase panel” (2012).
# What was measured:
# [1] = molecular target: Sphingosine kinase 1 (Homo sapiens) (UniProt Q9NYA1); settings: at 1 µM;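 also: mean SPHK1 inhibition value reported from the GSK PKIS kinase panel screen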
# [2] = molecular target: T1, Sphingosine kinase 2 (Homo sapiens) (UniProt Q9NRA0); settings: at 0.1 µM
# T1 sequence (whole entry): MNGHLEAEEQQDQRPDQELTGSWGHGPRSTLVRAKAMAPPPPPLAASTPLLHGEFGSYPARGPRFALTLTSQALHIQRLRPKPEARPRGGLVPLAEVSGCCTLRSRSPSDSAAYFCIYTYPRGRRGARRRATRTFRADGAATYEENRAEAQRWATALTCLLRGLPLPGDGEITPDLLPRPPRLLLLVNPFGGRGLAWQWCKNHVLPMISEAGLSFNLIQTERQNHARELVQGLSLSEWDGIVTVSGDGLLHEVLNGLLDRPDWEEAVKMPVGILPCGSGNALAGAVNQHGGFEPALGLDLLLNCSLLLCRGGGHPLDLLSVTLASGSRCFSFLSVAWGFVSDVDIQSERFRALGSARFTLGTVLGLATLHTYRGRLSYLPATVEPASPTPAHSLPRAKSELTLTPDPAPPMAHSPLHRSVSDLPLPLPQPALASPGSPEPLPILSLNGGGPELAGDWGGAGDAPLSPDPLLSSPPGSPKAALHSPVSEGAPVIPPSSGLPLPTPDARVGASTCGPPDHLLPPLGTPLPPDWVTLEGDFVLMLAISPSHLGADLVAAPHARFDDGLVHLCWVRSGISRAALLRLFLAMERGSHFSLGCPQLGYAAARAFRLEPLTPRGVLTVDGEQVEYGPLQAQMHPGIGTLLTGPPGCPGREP
# [3] = molecular target: T1, Sphingosine kinase 2 (Homo sapiens); settings: at 1 µM
# [4] = molecular target: Casein kinase II subunit alpha (Homo sapiens) (UniProt P68400); settings: at 0.1 µM
# [5] = molecular target: Casein kinase II subunit alpha (Homo sapiens) (UniProt P68400); settings: at 1 µM
# [6] = molecular target: T2, Inhibitor of nuclear factor kappa-B kinase subunit alpha (Homo sapiens) (UniProt O15111); settings: at 0.1 µM
# T2 sequence (whole entry): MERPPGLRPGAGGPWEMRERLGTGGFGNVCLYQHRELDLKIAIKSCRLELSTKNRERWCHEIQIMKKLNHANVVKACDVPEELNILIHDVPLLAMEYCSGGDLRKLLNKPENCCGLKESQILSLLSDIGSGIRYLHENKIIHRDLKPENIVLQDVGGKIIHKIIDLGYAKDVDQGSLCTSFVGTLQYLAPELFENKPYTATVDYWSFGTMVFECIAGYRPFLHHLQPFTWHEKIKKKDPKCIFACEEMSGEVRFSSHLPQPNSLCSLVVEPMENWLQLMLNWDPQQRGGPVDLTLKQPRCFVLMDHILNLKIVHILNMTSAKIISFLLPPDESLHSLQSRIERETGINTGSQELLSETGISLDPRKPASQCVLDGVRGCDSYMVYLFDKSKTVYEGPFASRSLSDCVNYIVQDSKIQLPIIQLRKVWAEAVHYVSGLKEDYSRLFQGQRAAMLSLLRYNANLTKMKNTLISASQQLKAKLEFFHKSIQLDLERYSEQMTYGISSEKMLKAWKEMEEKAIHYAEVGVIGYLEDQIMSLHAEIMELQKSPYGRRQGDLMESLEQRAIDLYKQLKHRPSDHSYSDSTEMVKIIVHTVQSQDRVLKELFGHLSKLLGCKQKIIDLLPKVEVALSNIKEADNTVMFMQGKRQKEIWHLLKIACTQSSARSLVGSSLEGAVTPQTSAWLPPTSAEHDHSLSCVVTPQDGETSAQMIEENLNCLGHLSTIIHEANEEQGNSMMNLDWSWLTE
# [7] = molecular target: T2, Inhibitor of nuclear factor kappa-B kinase subunit alpha (Homo sapiens); settings: at 1 µM
# [8] = molecular target: T3, Inhibitor of nuclear factor kappa-B kinase subunit beta (Homo sapiens) (UniProt O14920); settings: at 0.1 µM
# T3 sequence (whole entry): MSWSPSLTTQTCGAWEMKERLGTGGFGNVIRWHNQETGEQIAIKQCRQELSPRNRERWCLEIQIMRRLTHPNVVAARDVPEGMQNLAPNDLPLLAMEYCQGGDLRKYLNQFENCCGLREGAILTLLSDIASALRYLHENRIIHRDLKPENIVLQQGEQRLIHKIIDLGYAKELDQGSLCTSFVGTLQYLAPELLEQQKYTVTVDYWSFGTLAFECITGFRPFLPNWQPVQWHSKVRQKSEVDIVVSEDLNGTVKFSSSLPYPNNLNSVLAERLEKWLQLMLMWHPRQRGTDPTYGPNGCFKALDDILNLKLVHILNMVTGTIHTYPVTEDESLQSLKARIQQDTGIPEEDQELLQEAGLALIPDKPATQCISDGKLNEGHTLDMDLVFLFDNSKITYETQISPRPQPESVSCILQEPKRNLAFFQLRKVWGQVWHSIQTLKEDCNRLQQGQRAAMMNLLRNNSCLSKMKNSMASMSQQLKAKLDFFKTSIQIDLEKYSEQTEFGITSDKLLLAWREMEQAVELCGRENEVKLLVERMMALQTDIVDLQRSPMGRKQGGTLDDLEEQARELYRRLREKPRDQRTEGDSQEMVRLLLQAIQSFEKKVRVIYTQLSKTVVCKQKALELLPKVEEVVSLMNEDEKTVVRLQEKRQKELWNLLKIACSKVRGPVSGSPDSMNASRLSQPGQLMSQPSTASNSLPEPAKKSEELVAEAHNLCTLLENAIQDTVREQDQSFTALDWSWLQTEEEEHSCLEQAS
# [9] = molecular target: T3, Inhibitor of nuclear factor kappa-B kinase subunit beta (Homo sapiens); settings: at 1 µM
# [10] = molecular target: T4, Inhibitor of nuclear factor kappa-B kinase subunit epsilon (Homo sapiens) (UniProt Q14164); settings: at 0.1 µM
# T4 sequence (whole entry): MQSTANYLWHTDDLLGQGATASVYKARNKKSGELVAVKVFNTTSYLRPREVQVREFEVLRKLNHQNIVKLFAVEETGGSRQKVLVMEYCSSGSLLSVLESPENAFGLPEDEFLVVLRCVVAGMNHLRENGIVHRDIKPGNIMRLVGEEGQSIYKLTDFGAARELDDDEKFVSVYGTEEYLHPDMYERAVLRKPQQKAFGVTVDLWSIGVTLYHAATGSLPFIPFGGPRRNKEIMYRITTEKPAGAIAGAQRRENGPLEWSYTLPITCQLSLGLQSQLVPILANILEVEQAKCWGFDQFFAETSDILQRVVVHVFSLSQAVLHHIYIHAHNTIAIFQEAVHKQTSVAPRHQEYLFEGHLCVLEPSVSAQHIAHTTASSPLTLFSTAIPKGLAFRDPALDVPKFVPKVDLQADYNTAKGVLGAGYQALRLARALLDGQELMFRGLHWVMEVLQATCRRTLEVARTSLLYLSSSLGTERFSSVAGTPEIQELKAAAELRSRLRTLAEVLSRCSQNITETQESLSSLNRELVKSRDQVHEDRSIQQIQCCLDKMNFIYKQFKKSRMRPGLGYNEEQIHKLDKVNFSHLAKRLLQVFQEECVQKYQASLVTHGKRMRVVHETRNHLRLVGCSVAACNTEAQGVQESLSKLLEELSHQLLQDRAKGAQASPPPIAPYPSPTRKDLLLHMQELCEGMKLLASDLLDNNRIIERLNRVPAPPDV
# [11] = molecular target: T4, Inhibitor of nuclear factor kappa-B kinase subunit epsilon (Homo sapiens); settings: at 1 µM
# [12] = molecular target: T5, Serine/threonine-protein kinase Nek1 (Homo sapiens) (UniProt Q96PY6); settings: at 0.1 µM
# T5 sequence (whole entry): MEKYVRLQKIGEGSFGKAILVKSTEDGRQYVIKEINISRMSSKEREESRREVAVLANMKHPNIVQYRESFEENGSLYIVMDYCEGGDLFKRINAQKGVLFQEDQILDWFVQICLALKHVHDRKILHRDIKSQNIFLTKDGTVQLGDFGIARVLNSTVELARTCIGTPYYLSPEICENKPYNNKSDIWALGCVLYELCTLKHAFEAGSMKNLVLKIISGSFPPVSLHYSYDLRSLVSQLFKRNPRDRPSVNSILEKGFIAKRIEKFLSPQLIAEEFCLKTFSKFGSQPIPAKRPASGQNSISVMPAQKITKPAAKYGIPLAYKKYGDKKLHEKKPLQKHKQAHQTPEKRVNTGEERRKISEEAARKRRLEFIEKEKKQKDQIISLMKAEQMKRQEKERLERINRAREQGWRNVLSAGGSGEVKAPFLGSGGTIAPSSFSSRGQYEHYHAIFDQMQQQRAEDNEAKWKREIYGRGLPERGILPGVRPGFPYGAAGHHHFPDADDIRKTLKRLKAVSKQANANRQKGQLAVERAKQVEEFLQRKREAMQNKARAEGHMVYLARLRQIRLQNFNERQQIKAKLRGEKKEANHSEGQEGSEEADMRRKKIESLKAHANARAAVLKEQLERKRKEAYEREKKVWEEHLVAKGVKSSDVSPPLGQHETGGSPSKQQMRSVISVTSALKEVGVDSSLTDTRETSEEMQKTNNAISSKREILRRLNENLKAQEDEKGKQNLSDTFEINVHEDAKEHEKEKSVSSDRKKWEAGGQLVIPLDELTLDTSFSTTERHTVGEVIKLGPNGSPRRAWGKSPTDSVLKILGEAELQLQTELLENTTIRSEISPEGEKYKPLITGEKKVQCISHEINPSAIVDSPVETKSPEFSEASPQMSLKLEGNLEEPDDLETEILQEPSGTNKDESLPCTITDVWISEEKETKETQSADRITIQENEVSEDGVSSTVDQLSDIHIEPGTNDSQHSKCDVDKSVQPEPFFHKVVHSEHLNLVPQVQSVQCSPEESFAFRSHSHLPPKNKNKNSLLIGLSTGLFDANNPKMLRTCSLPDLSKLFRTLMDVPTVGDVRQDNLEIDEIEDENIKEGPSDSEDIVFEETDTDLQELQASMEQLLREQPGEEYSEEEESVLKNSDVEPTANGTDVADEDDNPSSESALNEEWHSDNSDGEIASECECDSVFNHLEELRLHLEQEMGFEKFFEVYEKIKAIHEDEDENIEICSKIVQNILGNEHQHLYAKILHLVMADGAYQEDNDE
# [13] = molecular target: T5, Serine/threonine-protein kinase Nek1 (Homo sapiens); settings: at 1 µM
# [14] = molecular target: T6, Serine/threonine-protein kinase Nek2 (Homo sapiens) (UniProt P51955); settings: at 0.1 µM
# T6 sequence (whole entry): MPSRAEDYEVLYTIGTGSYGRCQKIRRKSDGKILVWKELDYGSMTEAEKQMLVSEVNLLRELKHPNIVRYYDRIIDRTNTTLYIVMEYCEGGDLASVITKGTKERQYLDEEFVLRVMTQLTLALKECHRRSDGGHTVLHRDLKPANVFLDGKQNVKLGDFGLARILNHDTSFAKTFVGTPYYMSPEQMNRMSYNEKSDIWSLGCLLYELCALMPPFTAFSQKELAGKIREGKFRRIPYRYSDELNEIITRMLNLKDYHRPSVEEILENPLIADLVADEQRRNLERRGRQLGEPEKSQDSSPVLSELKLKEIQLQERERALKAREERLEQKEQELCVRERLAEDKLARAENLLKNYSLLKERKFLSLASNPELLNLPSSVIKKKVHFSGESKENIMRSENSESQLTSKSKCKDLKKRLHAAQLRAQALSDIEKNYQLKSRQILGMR
# [15] = molecular target: T6, Serine/threonine-protein kinase Nek2 (Homo sapiens); settings: at 1 µM
# [16] = molecular target: Serine/threonine-protein kinase Nek6 (Homo sapiens) (UniProt Q9HC98); settings: at 0.1 µM
# [17] = molecular target: Serine/threonine-protein kinase Nek6 (Homo sapiens) (UniProt Q9HC98); settings: at 1 µM
# [18] = molecular target: Serine/threonine-protein kinase Nek7 (Homo sapiens) (UniProt Q8TDX7); settings: at 0.1 µM
# [19] = molecular target: Serine/threonine-protein kinase Nek7 (Homo sapiens) (UniProt Q8TDX7); settings: at 1 µM
# [20] = molecular target: T7, Serine/threonine-protein kinase Nek9 (Homo sapiens) (UniProt Q8TD19); settings: at 0.1 µM;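 also: reported value is the mean percent inhibition of NEK9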
# T7 sequence (whole entry): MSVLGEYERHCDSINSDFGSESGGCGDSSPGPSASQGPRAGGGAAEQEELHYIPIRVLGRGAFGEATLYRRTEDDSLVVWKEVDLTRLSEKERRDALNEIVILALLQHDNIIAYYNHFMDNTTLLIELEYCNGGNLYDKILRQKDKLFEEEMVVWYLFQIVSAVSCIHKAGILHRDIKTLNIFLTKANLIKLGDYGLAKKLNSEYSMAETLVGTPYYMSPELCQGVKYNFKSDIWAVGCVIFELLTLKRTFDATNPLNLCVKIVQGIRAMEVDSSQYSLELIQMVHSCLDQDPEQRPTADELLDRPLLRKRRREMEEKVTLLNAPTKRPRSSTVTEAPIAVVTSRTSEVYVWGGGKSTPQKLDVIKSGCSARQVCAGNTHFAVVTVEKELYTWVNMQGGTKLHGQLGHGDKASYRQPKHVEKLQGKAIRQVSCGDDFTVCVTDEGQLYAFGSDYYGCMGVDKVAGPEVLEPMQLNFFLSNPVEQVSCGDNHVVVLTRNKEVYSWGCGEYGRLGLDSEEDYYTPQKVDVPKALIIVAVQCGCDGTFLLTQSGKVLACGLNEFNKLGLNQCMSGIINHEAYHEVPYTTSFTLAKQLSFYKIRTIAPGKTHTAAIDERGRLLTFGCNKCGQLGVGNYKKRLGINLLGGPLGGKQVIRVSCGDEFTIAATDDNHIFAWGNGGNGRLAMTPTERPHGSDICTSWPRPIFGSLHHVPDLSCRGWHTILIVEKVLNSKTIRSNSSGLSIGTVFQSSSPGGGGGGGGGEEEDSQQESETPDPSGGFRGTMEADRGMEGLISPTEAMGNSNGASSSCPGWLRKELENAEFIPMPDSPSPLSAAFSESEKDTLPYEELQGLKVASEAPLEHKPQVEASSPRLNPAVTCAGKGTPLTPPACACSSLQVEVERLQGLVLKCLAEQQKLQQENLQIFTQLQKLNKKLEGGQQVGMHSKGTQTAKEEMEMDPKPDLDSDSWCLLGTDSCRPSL
# Chain of Casein kinase II subunit alpha (Homo sapiens) (P68400 whole entry, looked up): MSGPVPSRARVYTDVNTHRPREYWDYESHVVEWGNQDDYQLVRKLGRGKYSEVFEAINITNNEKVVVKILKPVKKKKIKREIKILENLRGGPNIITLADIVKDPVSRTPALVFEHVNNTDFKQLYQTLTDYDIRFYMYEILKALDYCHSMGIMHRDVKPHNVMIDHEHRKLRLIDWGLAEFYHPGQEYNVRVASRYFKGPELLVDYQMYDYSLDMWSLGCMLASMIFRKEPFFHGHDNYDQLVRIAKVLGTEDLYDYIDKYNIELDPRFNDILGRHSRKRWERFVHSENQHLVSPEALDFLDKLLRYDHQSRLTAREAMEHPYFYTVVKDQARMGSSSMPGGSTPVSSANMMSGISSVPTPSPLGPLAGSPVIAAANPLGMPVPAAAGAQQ
# Chain of Serine/threonine-protein kinase Nek6 (Homo sapiens) (Q9HC98 whole entry): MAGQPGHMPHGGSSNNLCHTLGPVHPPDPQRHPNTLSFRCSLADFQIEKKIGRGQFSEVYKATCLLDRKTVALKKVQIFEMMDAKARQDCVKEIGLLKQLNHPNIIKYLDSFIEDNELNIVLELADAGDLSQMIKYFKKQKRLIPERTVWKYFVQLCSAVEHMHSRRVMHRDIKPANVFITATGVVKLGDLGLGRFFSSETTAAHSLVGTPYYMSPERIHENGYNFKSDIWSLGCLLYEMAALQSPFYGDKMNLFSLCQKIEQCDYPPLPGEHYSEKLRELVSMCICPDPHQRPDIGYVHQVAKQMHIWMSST
# Chain of Serine/threonine-protein kinase Nek7 (Homo sapiens) (Q8TDX7 whole entry, looked up): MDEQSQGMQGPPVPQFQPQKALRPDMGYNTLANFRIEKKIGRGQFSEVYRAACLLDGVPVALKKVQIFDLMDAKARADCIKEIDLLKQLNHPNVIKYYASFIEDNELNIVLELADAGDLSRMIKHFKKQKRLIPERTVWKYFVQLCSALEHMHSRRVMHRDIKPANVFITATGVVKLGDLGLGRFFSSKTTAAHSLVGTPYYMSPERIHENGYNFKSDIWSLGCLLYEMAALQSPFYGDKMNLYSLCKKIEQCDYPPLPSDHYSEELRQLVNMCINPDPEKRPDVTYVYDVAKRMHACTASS
# Chain of Sphingosine kinase 1 (Homo sapiens) (Q9NYA1 whole entry): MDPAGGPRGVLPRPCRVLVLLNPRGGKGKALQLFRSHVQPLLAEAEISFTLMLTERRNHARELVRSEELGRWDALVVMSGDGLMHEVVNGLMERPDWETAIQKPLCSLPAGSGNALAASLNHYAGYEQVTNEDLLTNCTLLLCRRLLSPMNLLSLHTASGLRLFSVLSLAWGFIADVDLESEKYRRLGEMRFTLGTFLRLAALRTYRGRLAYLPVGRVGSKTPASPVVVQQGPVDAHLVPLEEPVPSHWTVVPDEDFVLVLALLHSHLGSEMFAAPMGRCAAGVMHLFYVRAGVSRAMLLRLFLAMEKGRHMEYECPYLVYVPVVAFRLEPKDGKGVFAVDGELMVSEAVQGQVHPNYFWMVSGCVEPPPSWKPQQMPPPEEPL
Compound,inhibition [1],inhibition [2],inhibition [3],inhibition [4],inhibition [5],inhibition [6],inhibition [7],inhibition [8],inhibition [9],inhibition [10],inhibition [11],inhibition [12],inhibition [13],inhibition [14],inhibition [15],inhibition [16],inhibition [17],inhibition [18],inhibition [19],inhibition [20]
Cc1ccc2c(c1)/C(=N/Nc1ccc(S(N)(=O)=O)cc1)C(=O)N2,0.07%,0.19%,0.62%,-2.8%,-4.47%,8.72%,4.99%,1.92%,1.12%,-5.56%,-2.89%,-0.29%,1.65%,0.94%,0.07%,-2.33%,-1.82%,2.58%,2.3%,2%
Cc1nc(-c2ccccc2)n2nc(NCCCN3CCOCC3)ncc12,-2.26%,-1.13%,-0.14%,13.3%,6.84%,-0.66%,5.55%,2.75%,4.98%,4.87%,6.26%,1.82%,1.68%,3.14%,1.97%,-0.18%,3.25%,1.2%,2.34%,7.69%
